system: Human papillomavirus type 1a protein E7 (residues 44-93); assay: small molecules binding HPV E7 44-93 – biochemical, small-molecule microarray, residues 44-93, 635 nm fluorescence, primary screen (AID 1108); details: fluorescence 635 nm, higher = more signal;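 further: E7 fragment applied at 1 µg/mL in TBST for 1 h at 4 C; score combines spot fluorescence with its signal to noise ratio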

Row | SMILES | composite z-score
1 | CCOC(=O)C[C@H]1[C@H](OC(=O)c2ccccc2-c2ccccc2)[C@@H](NC(=O)c2ccc3ccccc3n2)c2cc(OCCCO)ccc2N1C(=O)Cc1ccc(OC)cc1 | 0.345
2 | CCOc1cc(C(O)C2C=CC3C(=O)NC(=O)C3N2Nc2ccc(Cl)cc2Cl)ccc1O (configuration not stated) | -1.7
3 | Cc1ccc(NN2C(C(O)c3c(F)cccc3Cl)C=CC3C(=O)N(C4CCCCC4)C(=O)C32)cc1 (configuration not stated) | 0.51
4 | CCOC(=O)C[C@H]1[C@H](OC(=O)c2ccc(-c3ccccc3)cc2)[C@@H](NC(=O)CC(C)C)c2cc(OCCCO)ccc2N1C(=O)c1ccc2ccccc2n1 | 0.903
5 | COC(=O)[C@@]1(Cc2ccccc2)[C@H]2c3cc(C(=O)N4CCCC4)n(CCc4ccccn4)c3C[C@H]2CN1C(=O)c1ccccc1 | 1.43
6 | Cc1ccc(S[C@]2(C(=O)NC(C)C)CC(=O)N(Cc3cc(C(F)(F)F)cc(C(F)(F)F)c3)[C@@H]2c2ccc(CO)cc2)cc1 | -0.411

system: not listed separately; assay: hepatitis C replication reporter changes, two-sided – Huh7 cells, luciferase reporter, HCV replication inhibitor project, primary screen (AID 1109); details: Huh7 HCV replicon luciferase reporter, 48 h; higher = more signal;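 further: huh7 hepatoma cells harbouring a luciferase neomycin HCV replicon reporter; luciferase luminescence as measure of HCV replicon replication; test concentration not given here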

Row | SMILES | z-score
7 | CC(C)[Si]1(C(C)C)OCc2cc(C3CC3)nc(-c3ccc(Oc4ccccc4)cc3)c21 | -2.24
8 | O=C1NC(=O)C2C1C=CC(C(O)c1ccco1)N2Nc1ccc(Cl)cc1Cl (configuration not stated) | -0.664
9 | Cc1ccc(N2C(=O)c3ccccc3[C@@H](C(=O)NCCCN(C)C)[C@@H]2c2ccc(CO)cc2)nc1 | 0.234
10 | CCCCCCc1nc(Cc2cc(OC)c(OC)c(OC)c2)cc2c1[Si](C(C)C)(C(C)C)OC2 | -1.96
11 | CCOC(=O)C1=C[C@@H](C(C)(C)C)N(S(=O)(=O)c2ccc(C)cc2)[C@H]1c1cccc2ccccc12 | -2.28
12 | COc1cc2c(cc1O)C(c1cccs1)N(Cc1cc3c(cc1Br)OCO3)CC2 (configuration not stated) | -2.05
13 | C=CCNC(=O)[C@@H]1[C@H]2C(=O)O[C@H](c3ccccc3)[C@H](c3ccccc3)N2[C@H](c2ccccc2OCCO)[C@@]12C(=O)Nc1ccc(C#CCC(C(=O)OC)C(=O)OC)cc12 | -3.28
14 | C=CCN1C(=O)[C@]2(CCS(=O)(=O)c3ccccc3)N=C(c3ccc(OCCCO)cc3)O[C@@H]2c2ccccc21 | -2.68
15 | CC(c1ccccc1)C(O)C1C=CC2C(=O)N(C)C(=O)C2N1Nc1ccccc1 (configuration not stated) | -0.684
16 | N#Cc1ccc(NN2C(C(O)c3ccc(Br)cc3)C=CC3C(=O)N(c4ccccc4)C(=O)C32)cc1 (configuration not stated) | -0.431
17 | COc1ccc([Si](C)(C)[C@@H]2[C@@H](CCO)O[C@]3(C(=O)N(Cc4cccc(NC(=O)[C@H](C)O)c4)c4ccccc43)[C@H]2C)cc1 | -5.17
18 | CCCCC(CC)C(O)C1C=CC2C(=O)N(C)C(=O)C2N1Nc1ccccc1 (configuration not stated) | -0.813
19 | COCCOC(=O)N1C(=O)[C@@]2(c3cc(C#CCCO)ccc31)[C@H](c1ccc(OCCO)cc1)N1[C@H](c3ccccc3)[C@H](c3ccccc3)OC(=O)[C@H]1[C@@H]2C(=O)Nc1nc2ccccc2s1 | -1.13
20 | [N-]=[N+]=NCc1ccccc1[C@@H]1OC(c2ccc(OCCCO)cc2)=N[C@]1(CCS(=O)(=O)c1ccccc1)C(=O)O | 1.1
21 | O=C1C[C@]2(c3ccc([N+](=O)[O-])cc3)C(=O)N(C3CC3)c3cc(CO)ccc3[C@H]2N1CC12CC3CC(CC(C3)C1)C2 | -0.479
22 | CCCC[C@@H]1C[C@H]1[C@@H](NC(=O)c1cccs1)c1ccccc1C(F)(F)F | 0.758
23 | O=C(Cc1ccccc1)[C@H]1C2C=CCCC(c3ccccc3)=C2CN1Cc1ccccc1 (some centres not stated) | -0.576
24 | COC(=O)[C@]1(CCS(=O)(=O)c2ccccc2)N=C(c2ccc(OCCCO)cc2)O[C@@H]1c1ccccc1N=[N+]=[N-] | -2.55

Row | SMILES | z-score
25 | COCCOC(=O)N1C(=O)[C@@]2(c3cc(C#CC4=CCCCC4)ccc31)[C@H](c1ccccc1OCCO)N1[C@H](c3ccccc3)[C@H](c3ccccc3)OC(=O)[C@H]1[C@@H]2C(=O)N1CCN(c2ncccn2)CC1 | -2.1
26 | CN(C)C(=O)[C@@]1(Cc2ccccc2)N=C(c2ccc(OCCCO)cc2)O[C@H]1c1ccccc1 | -1.76
27 | COc1ccc(C#Cc2ccc3c(c2)[C@]2(C(=O)N3)[C@H](C(=O)O)[C@H]3C(=O)O[C@H](c4ccccc4)[C@H](c4ccccc4)N3[C@@H]2c2ccc(O)cc2)cc1 | -1.43
28 | CCCCC[C@H]1OC[C@@]23C=C(Br)[C@@H](CC12)[C@@]1(CO1)C3=O (some centres not stated) | -2.3
29 | CC1CC/C=C\[C@H]2OC34C=CCN(c5ccc(Cl)cc5)C(=O)[C@H]3N(C(C)CO)C(=O)[C@]4(C)C2C(=O)O1 (some centres not stated) | -1.16
30 | COc1cc2c(cc1O)C(C1CC1)N(Cc1cccc(OC(F)(F)F)c1)CC2 (configuration not stated) | -2.75
31 | COc1cc(C(O)C2C=CC3C(=O)N(C)C(=O)C3N2Nc2ccccc2)cc(OC)c1OC (configuration not stated) | 0.461
32 | [N-]=[N+]=NCc1ccccc1[C@H]1OC(c2ccc(OCCCO)cc2)=N[C@@]1(Cc1ccccc1N=[N+]=[N-])C(=O)NCC(O)CO (some centres not stated) | -1.75
33 | COC(=O)[C@@]1(Cc2ccc(OC)cc2)[C@H]2c3cc(C(=O)N(C)C)n(Cc4ccc(OC(F)(F)F)cc4)c3C[C@H]2CN1C(=O)c1ccccc1 | -3.63
34 | C=C(/C(=C/C[C@H](OC(C)=O)c1ccc(CO)o1)c1cnc2ccccc2c1)C(C)C | -2.23
35 | Cc1ccc(S[C@]2(C(=O)NCc3ccccc3)CC(=O)N(C3CCCCC3)[C@@H]2c2ccc(CO)cc2I)cc1 | -2.75
36 | COc1ccc([Si](C)(C)[C@@H]2[C@@H](CC(=O)N3Cc4ccccc4C[C@H]3CO)O[C@]3(C(=O)N(Cc4ccc(N5C(=O)c6cccc7cccc5c67)cc4)c4ccccc43)[C@H]2C)cc1 | -3.96
37 | CCOC(=O)C[C@H]1[C@H](OC(=O)c2ccccc2-c2ccccc2)[C@@H](NC(=O)c2ccc3ccccc3n2)c2cc(OCCCO)ccc2N1C(=O)Cc1ccc(OC)cc1 | -2.09
38 | CCOc1cc(C(O)C2C=CC3C(=O)NC(=O)C3N2Nc2ccc(Cl)cc2Cl)ccc1O (configuration not stated) | 0.822
39 | Cc1ccc(NN2C(C(O)c3c(F)cccc3Cl)C=CC3C(=O)N(C4CCCCC4)C(=O)C32)cc1 (configuration not stated) | -1.26
40 | CCOC(=O)C[C@H]1[C@H](OC(=O)c2ccc(-c3ccccc3)cc2)[C@@H](NC(=O)CC(C)C)c2cc(OCCCO)ccc2N1C(=O)c1ccc2ccccc2n1 | -1.3
41 | COC(=O)[C@@]1(Cc2ccccc2)[C@H]2c3cc(C(=O)N4CCCC4)n(CCc4ccccn4)c3C[C@H]2CN1C(=O)c1ccccc1 | -1.65
42 | Cc1ccc(S[C@]2(C(=O)NC(C)C)CC(=O)N(Cc3cc(C(F)(F)F)cc(C(F)(F)F)c3)[C@@H]2c2ccc(CO)cc2)cc1 | -0.343
